Among the test systems are NCI-H23 lung; NCI-H226 lung; NCI-H322M lung; HOP-62 NSCLC; NCI-H460 lung; HOP-92 NSCLC; NCI-H522 lung; A549/ATCC NSCLC; 786-0 renal; COLO 205 colon; DU-145 prostate; K-562 leukemia; MALME-3M melanoma; MDA-MB-231 breast; RXF 393 renal; SF-268 CNS; SF-295 CNS; SF-539 CNS; UACC-257 melanoma; M14 melanoma.
Holding throughout (assay): NCI-60 one-dose screen, 48 h (100 = growth as untreated, 0 = no growth, -100 = all killed)
Conditions in all cases: 10 µM unless noted

This is part of a sample that, as a whole, favours compounds with a hit. Of some 83,000 tested, about 20% had one in any assay.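 Plates (96-well) were seeded with cells, treated with compound at one concentration, and incubated for 48 hours before percent growth was determined.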 Unmarked numbers belong to inactive results. Activity calls are given as the source filed them. Rule for the calls: active = growth percent below 10; inactive = the rest.

On to `O=c1c2cccc(F)c2sc2c(NCCCNCCO)nc3ccccc3c12`, for which the growth in the assay on NCI-H23 lung is 49.9%; in the assay on NCI-H226 lung, 58%; with NCI-H322M lung, 44%; in the assay on HOP-62 NSCLC it was 45.3%; in the assay with NCI-H460 lung, -40.4% (active); with HOP-92 NSCLC it was 15.4%. In addition, the growth with NCI-H522 lung is 44.4%; with A549/ATCC NSCLC, 26.9%; in the assay on 786-0 renal it was 48.5%; in the assay on COLO 205 colon, -44.4% (active); in the assay on DU-145 prostate it was 23.7%; with K-562 leukemia it was -20% (active). The growth with MALME-3M melanoma was 74%; with MDA-MB-231 breast, 5.79% (active); with RXF 393 renal it was 50.8%; in the assay on SF-268 CNS, 41.9%; in the assay with SF-295 CNS it was 63.7%; with SF-539 CNS it was 41.1%. For the same compound, the values for the growth in the assay with UACC-257 melanoma and with M14 melanoma were 85.6% and -58.5% (active), respectively.

On to `N#C/C(=C\c1ccc(F)cc1)n1nc2cccc(F)c2n1`, for which the growth was 56.7% with NCI-H23 lung; 97.6% in the assay on NCI-H226 lung; 76.2% in the assay with NCI-H322M lung; 76.3% with HOP-62 NSCLC; 39.2% in the assay on NCI-H460 lung; 6.85% (active) in the assay with HOP-92 NSCLC. Moreover, the growth with NCI-H522 lung is 8.28% (active); in the assay on A549/ATCC NSCLC, 78.7%; with 786-0 renal, 67.3%; with COLO 205 colon, 67.1%; with DU-145 prostate, 37.6%; with K-562 leukemia, 13.3%. Besides, the growth in the assay with MALME-3M melanoma is 52.9%; in the assay on MDA-MB-231 breast, 49%; with RXF 393 renal, 12.8%; with SF-268 CNS, 71.4%; with SF-295 CNS, 76.1%; in the assay with SF-539 CNS it was 7.78% (active). Moreover, the growth in the assay on UACC-257 melanoma is 61%; in the assay with M14 melanoma it was 25.8%.

As for `O=CN1N=C(c2ccc(Nc3ccnc4cc(Cl)ccc34)cc2)CC1c1ccccc1` (centres undefined), the growth in the assay with NCI-H23 lung was 48%; with NCI-H226 lung, 65.3%; with NCI-H322M lung, 81.3%; in the assay on HOP-62 NSCLC it was 49.8%; with NCI-H460 lung, 44.4%; in the assay with HOP-92 NSCLC, 16.3%. Also, the growth was 2.53% (active) in the assay on NCI-H522 lung; 37.6% in the assay on A549/ATCC NSCLC; 31.4% in the assay with 786-0 renal; 55.2% in the assay with COLO 205 colon; 35.8% in the assay on DU-145 prostate; 11.8% in the assay with K-562 leukemia. In addition, the growth in the assay on MALME-3M melanoma was 24.7%; in the assay on MDA-MB-231 breast, 32.9%; in the assay on RXF 393 renal it was 31.4%; in the assay with SF-268 CNS, 37.4%; in the assay with SF-295 CNS, 17.4%; in the assay with SF-539 CNS it was 25.9%. The growth with UACC-257 melanoma was 63.3%; in the assay on M14 melanoma, 25.6%.

With `CC1=C(C)C(=O)C(Nc2cccc(C(=O)OC(C)(C)C)c2)=C(Br)C1=O`, the growth was 85.9% in the assay on NCI-H23 lung; 86.5% in the assay with NCI-H226 lung; 91.1% with NCI-H322M lung; 92.6% with HOP-62 NSCLC; 99.7% in the assay with NCI-H460 lung; -32.5% (active) with HOP-92 NSCLC. Further, the growth was 67.4% in the assay on NCI-H522 lung; 95.6% in the assay with A549/ATCC NSCLC; 96.2% with 786-0 renal; 114% with COLO 205 colon; 109% with DU-145 prostate; 0% (active) in the assay on K-562 leukemia. Besides, the growth with MALME-3M melanoma is 88.3%; in the assay on MDA-MB-231 breast, -36.1% (active); in the assay on RXF 393 renal it was 94.9%; with SF-268 CNS, 93.7%; in the assay with SF-295 CNS, 101%; in the assay with SF-539 CNS, 94.7%. The growth is 87.3% in the assay with UACC-257 melanoma and 95.1% in the assay on M14 melanoma.

As to `CCCSc1nc2ccc(C)cc2cc1/C=[N+](\[O-])c1ccccc1`, the growth is 42.1% in the assay with NCI-H23 lung; 70.8% in the assay with NCI-H226 lung; 90.9% in the assay with NCI-H322M lung; 25.5% with HOP-62 NSCLC; 96.7% with NCI-H460 lung; 19.2% in the assay on HOP-92 NSCLC. Besides, the growth with NCI-H522 lung was 72.8%; in the assay on A549/ATCC NSCLC, 95.4%; with 786-0 renal, 34.6%; with COLO 205 colon, 101%; in the assay on DU-145 prostate, 42%; in the assay with K-562 leukemia it was 40.4%. The growth with MALME-3M melanoma was 46.2%; in the assay on MDA-MB-231 breast it was 51.1%; with RXF 393 renal it was 69.4%; in the assay on SF-268 CNS, 45.5%; in the assay on SF-295 CNS, 98.8%; in the assay on SF-539 CNS, 1.38% (active). For the same compound, the growth is 63.3% with UACC-257 melanoma and 6.91% (active) with M14 melanoma.

Consider `Cc1nn(-c2ccccc2)c(-n2ccnc2)c1/C=N/Nc1nc(-c2ccc(F)cc2)cs1`, for which the growth was 58.1% with NCI-H23 lung; 50.3% in the assay with NCI-H226 lung; 88.8% in the assay on NCI-H322M lung; 98.8% with HOP-62 NSCLC; 83.3% in the assay on NCI-H460 lung; 42.9% in the assay on HOP-92 NSCLC. Also, the growth in the assay on NCI-H522 lung was 73.6%; in the assay with A549/ATCC NSCLC, 65%; in the assay on 786-0 renal, 106%; in the assay on COLO 205 colon, 70.8%; in the assay with DU-145 prostate, 87.5%; with K-562 leukemia, 38.8%. Besides, the growth is 83.2% with MALME-3M melanoma; 79.6% in the assay on MDA-MB-231 breast; 88.5% in the assay with RXF 393 renal; 76.9% with SF-268 CNS; 77.3% in the assay on SF-295 CNS; 87.6% with SF-539 CNS. Besides, the growth in the assay on UACC-257 melanoma was 75.6%; in the assay with M14 melanoma, 79.7%.

In the case of `COc1ccc(NC2=C(Br)C(=O)C(C)=C(C)C2=O)cc1`, the growth in the assay with NCI-H23 lung is 79.7%; with NCI-H226 lung it was 75.5%; in the assay with NCI-H322M lung, 89.9%; in the assay on HOP-62 NSCLC it was 84.2%; in the assay on NCI-H460 lung, 99.9%; in the assay on HOP-92 NSCLC it was -73.6% (active). Besides, the growth in the assay with NCI-H522 lung was 87.6%; in the assay with A549/ATCC NSCLC, 99.5%; in the assay with 786-0 renal, 103%; in the assay on DU-145 prostate it was 106%; in the assay on K-562 leukemia, -2.92% (active); in the assay with MALME-3M melanoma it was 94.4%. Further, the growth was -55.4% (active) in the assay with MDA-MB-231 breast; 102% in the assay on RXF 393 renal; 98% in the assay with SF-268 CNS; 98.9% in the assay with SF-295 CNS; 90.6% in the assay on SF-539 CNS; 72.8% with UACC-257 melanoma. Also, the growth in the assay on M14 melanoma is 97%.

Values taken from PubChem BioAssay (NCI).
